# Bioassay records (PubChem)
# TDP1 inh: qHTS Assay for Inhibitors of Tyrosyl-DNA Phosphodiesterase (TDP1) | Potency, µM (series often up to 130 µM), inactives show top-dose activity change, negative = inhibition, most hits filed as inhibitors | Tyrosyl-DNA phosphodiesterase 1 (Homo sapiens), Q9NUW8 | AID 485290, 2010 | 350,000 tested, 0.28% active | recombinant TDP1, AlphaScreen DNA substrate cleavage; further: nearly all actives have a fitted effect of over 40% in size
#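 Here, a 5' biotin and 3' phosphotyrosine-FITC DNA oligonucleotide reports Tdp1 activity: intact substrate bridges AlphaScreen beads, while cleavage leaves a 3' phosphate and drops signal. All incubations at room temperature.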
# TDP1 cell noCPT: qHTS for Inhibitors of human tyrosyl-DNA phosphodiesterase 1 (TDP1): qHTS in cells in absence of CPT; DT40 Tdp1-/- hTDP1 cells, no CPT, ATP luminescence, 48 h; Potency, µM (series often up to 46.2 µM), inactives show at the highest dose activity change, negative = growth inhibition, hits mostly inhibitors; 420,000 tested, 15% active; AID 686978, 2013; further: nearly all actives have a fitted effect of over 55% in size
#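 Compound effects on proliferation are scored in DT40 Tdp1-/-;hTDP1 cells in the absence of CPT. ATP levels (CellTiter-Glo luminescence) are recorded after a ≥48 hr, 37 °C incubation.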
# RORgamma inh: qHTS for inhibitors of ROR gamma transcriptional activity; Drosophila S2 Gal4-RORgamma UAS-luciferase reporter, 20 h; Potency, µM (series often up to 53.6 µM), inactives show at the top dose activity change, negative = inhibition, most hits filed as inhibitors; 310,000 tested, 5.4% active; AID 2551, 2010; Nuclear receptor ROR-gamma (Mus musculus), P51450; further: nearly all actives have a fitted effect of over 60% in size
# Target sequence (P51450 whole entry, looked up, the tested form may be a part): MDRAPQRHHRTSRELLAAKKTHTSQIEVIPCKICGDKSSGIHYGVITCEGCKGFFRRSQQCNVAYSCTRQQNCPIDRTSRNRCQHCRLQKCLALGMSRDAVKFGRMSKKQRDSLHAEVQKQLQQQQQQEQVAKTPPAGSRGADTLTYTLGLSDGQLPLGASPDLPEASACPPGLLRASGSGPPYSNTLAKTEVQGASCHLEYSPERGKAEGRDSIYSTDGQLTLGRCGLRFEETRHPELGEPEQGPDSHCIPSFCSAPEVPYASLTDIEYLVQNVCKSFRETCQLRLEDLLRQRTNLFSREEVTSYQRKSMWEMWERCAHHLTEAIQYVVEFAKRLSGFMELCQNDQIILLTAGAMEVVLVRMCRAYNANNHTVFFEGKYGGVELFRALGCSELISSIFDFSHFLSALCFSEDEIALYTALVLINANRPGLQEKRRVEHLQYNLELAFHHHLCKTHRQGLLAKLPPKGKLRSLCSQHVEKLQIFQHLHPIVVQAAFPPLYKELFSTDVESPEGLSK
#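 Stable Schneider cell line, Gal4 DNA-binding domain fused to ROR gamma, UAS-luciferase. Cmpd 1 hr RT → CuSO4 700 uM final → 20 hr RT → luciferase reagent 10 min → luminescence.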
# DT40 TDP1 CPT: qHTS for Inhibitors of human tyrosyl-DNA phosphodiesterase 1 (TDP1): qHTS in cells in presence of CPT. Potency, µM (series often up to 46.2 µM), inactives show at the highest dose activity change, negative = growth inhibition, hits mostly inhibitors. 420,000 tested, 12% active. chicken DT40 Tdp1-/-;hTDP1 cells + 20 nM CPT, ATP luminescence, 48 h. AID 686979, 2013; further: nearly all actives have a fitted effect of over 55% in size
#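 Chicken DT40 Tdp1-/- cells complemented with human TDP1, 400 cells/well, exposed to compounds plus 20 nM camptothecin for at least 48 h at 37 C; viability read as ATP content by CellTiter-Glo luminescence.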
# Gal4-VP16 FLuc: VP16 counterscreen qHTS for inhibitors of ROR gamma transcriptional activity. Drosophila S2 Gal4-VP16 UAS-luciferase, luminescence, 20 h. Potency, µM (doses to about 53.6 µM), inactives show at the highest dose activity, negative = inhibition, most hits filed as inhibitors. 310,000 tested, 3.5% active. AID 2546, 2010;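 further: Gal4-VP16 expression switched on by copper sulfate through the metallothionein promoter; nearly all actives have a fitted effect of over 50% in size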
# The depositor's hits bear a star; ? = inconclusive; . = not tested or not shown; [ ] = remark or other dose. A selection: hits, their analogues and other compounds. The true share with any hit is near 19%. The call rests on the fitted dose curve; in most records, active means well fitted curve in the direction sought with a large enough effect; inconclusive means small, poorly fitted or top-dose-only effect, or another doubt; inactive means no such curve, though single readings can be large; an effect the other way counts as inactive or inconclusive. On the % scale 0 is the no-effect control and ±100 the full control effect; potency means the concentration at half of the fitted maximal effect.
SMILES,TDP1 inh,TDP1 cell noCPT,RORgamma inh,DT40 TDP1 CPT,Gal4-VP16 FLuc
COc1ccc([C@]23Cc4cc(C#N)ccc4[C@H](O2)c2c(cc(C)n(Cc4ccccc4)c2=O)O3)cc1,.,.,-11%[10 µM],.,7%[10 µM]
CC1CCC(NC(=O)c2cccc(S(=O)(=O)N3CCN(c4ccc(F)cc4)CC3)c2)CC1 (stereo not given),-6%,9.2µM*,.,?,.
Cc1ccccc1OCC(=O)Nc1ccccc1N1CCOCC1,0%,10µM*,15%,-18%,-5%
CSc1ncccc1C(=O)OCC(=O)c1cccs1,-2%,-7%,15%,2%,17%
C/C(=N\NC(=O)COc1ccc(C(C)(C)C)cc1)c1ccccc1,1%,?,1%,-8%,4%
Cc1ccc(NC(=O)Cn2c(=O)n(CC(=O)NCCc3ccccc3)c(=O)c3ccccc32)cc1C,0%[12.3 µM],3.3µM*,.,?,.
CC(=O)N1CCN(c2ccccc2NC(=O)COc2ccccc2C)CC1,3%,?,6%,?,7%
CCN(CC)C(=O)c1ccc(COc2ccc(Cl)c(C)c2)o1,.,13µM*,?,16µM*,?
COc1ccccc1CNC(=O)CCC1N=C2c3ccccc3N=C(SCC(=O)NCCc3ccc(OC)c(OC)c3)N2C1=O (stereo not given),0%,?,.,18µM*,.
COc1ccc(OC)c(/C=N\NC(=O)CC(=O)NCCc2ccccc2)c1,4%,2%,-3%,6%,4%
O=C(Nc1ccc(N2CCCCC2)c(Cl)c1)c1ccc2c(c1)OCCO2,5%,21µM*,6%,?,-26%
COc1ccc(OCCCC(=O)Nc2cc(S(=O)(=O)N3CCCCC3)ccc2C)cc1,0%[56.1 µM],?,.,21µM*,.
CCc1ccc(Nc2cc(C(=O)NCCCN(C)c3ccccc3)c3ccccc3n2)cc1,5%,13µM*,.,?,.
O=C(Nc1ccc(Cl)cc1)N1CCCC1,9%,-1%,22%,?,13%
CCOC(=O)c1ccc(NC(=O)Cc2noc3ccc(C)cc23)cc1,5%,?,.,21µM*,.
Cc1cc(-c2cn3ccccc3n2)c(C)n1-c1ccccc1,10%,16µM*,0%,?,-16%
Cc1ccc(NC(=O)C2CCN(c3ncnc4c3nc3n4CCCCC3)CC2)nc1,3%,21µM*,?,23µM*,?
O=C(COC(=O)c1cccs1)Nc1nnc(-c2ccccc2)o1,.,-17%,.,?,.
COc1cc(-c2nc(S(=O)(=O)c3ccc(Br)cc3)c(N3CCOCC3)o2)cc(OC)c1OC,7%,8.2µM*,.,12µM*,.
COc1ccc(-c2cc3c(nn2)-c2ccccc2C3=O)cc1,0%,16µM*,2.5µM*,26µM*,?
Cc1[nH]n(-c2ccccc2)c(=O)c1/C=N/NC(=O)COc1ccccc1[N+](=O)[O-],11%,4.6µM*,0.45µM*,5.8µM*,0.63µM*
CCOC(=O)N1CCc2c(sc(NC(=O)c3ccc(S(=O)(=O)N4CCCC4)cc3)c2C#N)C1,5%,15µM*,?,21µM*,?
O=C(Cn1nc(N2CCN(c3ccccc3)CC2)ccc1=O)Nc1ccc(F)cc1F,3%,?,.,-23%,.
S=c1[nH]nc(-c2cccs2)n1/N=C/c1cn(-c2ccccc2)nc1-c1ccccc1,.,?,-43%,0%,-5%
CCOc1ccc(-n2c(SC)nc3c(c2=O)SCC3)cc1,-7%,-28%,-4%,-23%,-2%
CC(C)(C)n1nnnc1C(c1cccnc1)N(Cc1ccccc1)Cc1cccs1 (stereo not given),6%,?,?,?,?
O=S(=O)(Nc1ccccc1N1CCCCC1)c1ccc(Cl)s1,2%,8.2µM*,-8%,10µM*,-14%
